The nature of experiment [1]: Nuclear factor erythroid 2-related factor 2/antioxidant responsive element (Nrf2/ARE) small molecule agonists: qHTS cell viability counter screen in human keratinocytes (AID 1919968; active means well fitted curve in the direction sought with a large enough effect in the repeat runs; an effect the other way counts as inactive or inconclusive; further: nearly all actives have a fitted effect of over 55% in size; further: potency means the concentration at half of the fitted maximal effect). The essentials: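 HaCaT ARE reporter line, 1,500 cells/well; 5 h settle, 37 C/5% CO2; cpd in DMSO pinned; 23 h exposure; CellTiter-Fluor, 1 h; fluorescence.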
(qHTS replaces the single test concentration by a dilution series.)

The nature of experiment [2]: Nuclear factor erythroid 2-related factor 2/antioxidant responsive element (Nrf2/ARE) small molecule agonists: luciferase reporter gene qHTS assay in human keratinocytes (AID 1919969). Further: nearly all actives have a fitted effect of over 35% in size. Further: potency means the concentration at half of the fitted maximal effect.
In experiment [3] the target is Gonadotropin-releasing hormone receptor (Homo sapiens) (UniProt P30968). Put plainly: Human gonadotropin-releasing hormone receptor (GnRHR) small molecule agonists, calcium flux assay in GnRHR-HEK293 cells (AID 1920063). Further: nearly all actives have a fitted effect of over 35% in size. In short, it runs like this:
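GnRHR-HEK293, 1500 cells/well, 18 h 37 C/5% CO2; Ca dye 1 h 37 C; cpd pinned (DMSO), agonist mode; kinetic FL 480/540, 3 min, 1 s reads; 15 conc, n=3.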
(In general: Calcium flux is commonly read through the fluorescence of an indicator in the cells.)

Experiment [4] has as its target KiSS-1 receptor (Homo sapiens) (UniProt Q969F8). The experiment can be described thus: Human kisspeptin (KISS1R) small molecule agonists, calcium flux assay in KISS1R-HEK293 cells (AID 1920064; active means well fitted curve in the direction sought with a large enough effect in the repeat runs; an effect the other way counts as inactive or inconclusive). In short, it runs like this:
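Stable human KISS1R HEK293 line; 18 h plating, 37 C/5% CO2; calcium dye 1 h 37 C; compound pin transfer; kinetic fluorescence Ex/Em 480/540, 3 min.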

Experiment [5] can be described thus: G protein-coupled receptor (GPCR) small molecule agonists, calcium flux assay: HEK293 wild type cell line counter screen (AID 1920065). In short, it runs like this: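 Kinetic fluorescence at Ex/Em 480/540, recorded every second over 3 min, served as the read-out after compound addition. Each compound was tested at 15 concentrations in triplicate on cells pre-loaded with calcium dye for 1 h.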

Experiment [6] in a line: p53 small molecule agonists, cell-based qHTS assay with rat liver microsomes: qHTS cell viability counter screen (AID 1963580). Further: nearly all actives have a fitted effect of over 45% in size. In short, it runs like this: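 Viability is assessed in parallel with the p53 reporter read: HCT-116 p53RE-bla cells receive compounds plus rat microsomes and NADPH (0.5 mg/mL final apiece), incubate 16 h at 37 C, and then CellTiter-Glo luminescence is recorded.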

The nature of experiment [7]: p53 small molecule agonists, cell-based qHTS assay: qHTS cell viability counter screen (AID 1963581). Further: nearly all actives have a fitted effect of over 45% in size. Further: potency means the concentration at half of the fitted maximal effect. The essentials:
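HCT-116 p53RE-bla cells, 4,000/well, plated 5 h before compound pin transfer; 16 h at 37 C; bla substrate 2 h RT; then CellTiter-Glo, 30 min RT, luminescence.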

The target of experiment [8] is Muscarinic acetylcholine receptor M1 (Homo sapiens) (UniProt P11229). The experiment can be described thus: Cholinergic receptor muscarinic 1 (CHRM1) small molecule antagonists, cell-based qHTS assay (AID 1963588). Further: nearly all actives have a fitted effect of over 40% in size. Further: potency means the concentration at half of the fitted maximal effect. The essentials: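 CHRM1-CHO calcium-flux assay, antagonist mode. Cells were seeded 18 h, dye-loaded 1 h at 37 C and given compound for 5 min at RT, then acetylcholine was added at 50nM. FDSS fluorescence was read 3 min; 15 concentrations, three runs.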

Experiment [9] shares this target. Put plainly: Cholinergic receptor muscarinic 1 (CHRM1) small molecule agonists, cell-based qHTS assay (AID 1963589). Further: nearly all actives have a fitted effect of over 35% in size. The essentials:
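Human M1 in stable CHO line; 18 h plating, 1 h dye load 37 C; cpd added (agonist mode); Ca2+ fluorescence kinetic read, 1 s intervals; 15 conc, 3 runs.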

A short description of experiment [10]: cAMP Responsive Elements (CRE) small molecule agonists, cell-based qHTS assay (AID 1963590). The essentials: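 HEK 293T CRE-bla, 2,000 cells/well, 18 h preincubation 37 C/5% CO2; cpds (DMSO) pinned, 3 h; LiveBLAzer B/G FRET substrate, 2 h RT.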
Experiment [11] can be described thus: cAMP Responsive Elements (CRE) small molecule antagonists, cell-based qHTS assay (AID 1963591; active means well fitted inhibition curve with a large enough effect in the signal ratio in the repeat runs, not every such curve was filed as active; the % refers to the signal ratio). The essentials:
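Beta-lactamase reporter read by FRET substrate (LiveBLAzer B/G) after 2 h at room temperature. CRE-bla HEK293T cells had received compound plus 0.25 uM (final) NKH477 for 3 h at 37 °C.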

The target in experiment [12] is D(2) dopamine receptor (Homo sapiens) (UniProt P14416). Put plainly: Dopamine D2 receptor (DRD2) small molecule agonists, cell-based qHTS assay (AID 1963594). Further: nearly all actives have a fitted effect of over 35% in size. Further: potency means the concentration at half of the fitted maximal effect. In short, it runs like this: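 HEK293 cells stably expressing human DRD2, pre-treated with PDE inhibitor Ro20-1724 (0.1 mM final) and compound 10 min at room temperature, then stimulated with NKH477 (200nM […]) for 30 min. cAMP read by HTRF (665/620 nm).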

In experiment [13] the target is 5-hydroxytryptamine receptor 2A (Homo sapiens) (UniProt P28223). Put plainly: 5-hydroxytryptamine receptor 2A (HTR2A) small molecule antagonists, cell-based qHTS assay (AID 1963586). Further: nearly all actives have a fitted effect of over 45% in size. In short, it runs like this:
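Antagonist-mode intracellular calcium assay: DOI (4 nM) added after 5 min compound pre-incubation at room temperature to dye-loaded HTR2A-CHO cells. Fluorescence followed for 3 min, sampled every second.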

Experiment [14] shares this target. The experiment can be described thus: 5-hydroxytryptamine receptor 2A (HTR2A) small molecule agonists, cell-based qHTS assay (AID 1963587). Further: nearly all actives have a fitted effect of over 30% in size. In short, it runs like this:
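CHO cells stably expressing human HTR2A, plated 18 h, loaded with calcium dye 1 h at 37 C. Agonist mode: compounds added and intracellular calcium fluorescence recorded kinetically for 2 min at 1 sec intervals.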

The target of experiment [15] is Beta-2 adrenergic receptor (Homo sapiens) (UniProt P07550). Put plainly: Adrenergic beta2 receptor (ADRB2) small molecule antagonists, cell-based qHTS assay (AID 1963592). Further: series mostly up to about 92 µM; nearly all actives have a fitted effect of over 50% in size. In short, it runs like this:
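Cells (CHO, stable ADRB2 overexpression) incubated 18-20hr at 37C; compounds added from DMSO; agonist mix (1nM isoproterenol, 100uM IBMX, 25uM Ro-20-1724) added; 0.5hr RT; d2-cAMP and anti-cAMP-cryptate added; 1hr RT; 665/615 nm read.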

Experiment [16] shares this target. Put plainly: Adrenergic beta2 receptor (ADRB2) small molecule agonists, cell-based qHTS assay (AID 1963593).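 Further: CHO cells stably overexpressing human ADRB2.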 The essentials:
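CHO cells stably over-expressing ADRB2 were plated overnight at 37C, then dosed with compounds plus a stimulation mix containing 100uM IBMX and 25uM Ro-20-1724 for 0.5hr at room temperature. cAMP was measured by HTRF competition, 1hr.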

The target of experiment [17] is D(2) dopamine receptor (Homo sapiens) (UniProt P14416). Put plainly: Dopamine D2 receptor (DRD2) small molecule antagonists, cell-based qHTS assay (AID 1963595; active means well fitted inhibition curve with a large enough effect in the signal ratio in the repeat runs, with a control signal flat; the % refers to the signal ratio). In short, it runs like this: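 HTRF cAMP read-out at 665 and 620 nm emission (340 nm excitation). Antagonist mode: compounds were tested against 12 nM quinpirole in DRD2-HEK293 cells, with 200 nM NKH477 raising cAMP and 0.1 mM Ro20-1724 blocking its breakdown.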

Experiment [18] in a line: p53 small molecule agonists, cell-based qHTS assay with human liver microsomes: qHTS cell viability counter screen (AID 1963579). Further: nearly all actives have a fitted effect of over 45% in size. In short, it runs like this:
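Metabolically activated exposure: compounds, human liver microsomes and NADPH (0.5 mg/mL final apiece) were added to p53RE-bla cells seeded 5 h earlier, left 16 h at 37 C, and then assessed for viability by CellTiter-Glo luminescence.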

A number with no mark means an inactive call. Records with an inconclusive call do not appear. Calls of active or inactive are those of the source. Unless noted, the call rests on the fitted dose curve.

Chain of D(2) dopamine receptor (Homo sapiens) (P14416 whole entry, looked up): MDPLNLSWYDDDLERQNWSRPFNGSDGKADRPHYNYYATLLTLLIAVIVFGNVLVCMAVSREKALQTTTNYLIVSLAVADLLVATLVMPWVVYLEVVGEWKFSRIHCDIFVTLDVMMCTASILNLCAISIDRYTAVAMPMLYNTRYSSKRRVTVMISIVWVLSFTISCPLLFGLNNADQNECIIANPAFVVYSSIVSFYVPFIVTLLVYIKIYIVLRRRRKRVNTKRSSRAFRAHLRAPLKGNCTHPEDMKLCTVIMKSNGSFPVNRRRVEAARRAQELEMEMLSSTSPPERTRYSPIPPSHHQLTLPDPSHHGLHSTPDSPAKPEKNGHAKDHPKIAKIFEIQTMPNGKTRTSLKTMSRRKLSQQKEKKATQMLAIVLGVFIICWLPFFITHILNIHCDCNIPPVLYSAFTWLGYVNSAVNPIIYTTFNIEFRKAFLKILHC
Chain of Gonadotropin-releasing hormone receptor (Homo sapiens) (P30968 whole entry, looked up): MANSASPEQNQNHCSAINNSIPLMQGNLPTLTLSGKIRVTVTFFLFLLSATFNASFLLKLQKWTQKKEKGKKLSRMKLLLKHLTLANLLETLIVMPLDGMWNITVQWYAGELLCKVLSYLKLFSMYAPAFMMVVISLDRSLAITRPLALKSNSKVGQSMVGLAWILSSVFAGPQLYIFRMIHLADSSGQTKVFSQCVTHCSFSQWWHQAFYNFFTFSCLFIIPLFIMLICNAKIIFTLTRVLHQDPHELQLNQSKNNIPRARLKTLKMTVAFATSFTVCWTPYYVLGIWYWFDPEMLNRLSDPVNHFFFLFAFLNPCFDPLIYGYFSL
Chain of Beta-2 adrenergic receptor (Homo sapiens) (P07550 whole entry, looked up): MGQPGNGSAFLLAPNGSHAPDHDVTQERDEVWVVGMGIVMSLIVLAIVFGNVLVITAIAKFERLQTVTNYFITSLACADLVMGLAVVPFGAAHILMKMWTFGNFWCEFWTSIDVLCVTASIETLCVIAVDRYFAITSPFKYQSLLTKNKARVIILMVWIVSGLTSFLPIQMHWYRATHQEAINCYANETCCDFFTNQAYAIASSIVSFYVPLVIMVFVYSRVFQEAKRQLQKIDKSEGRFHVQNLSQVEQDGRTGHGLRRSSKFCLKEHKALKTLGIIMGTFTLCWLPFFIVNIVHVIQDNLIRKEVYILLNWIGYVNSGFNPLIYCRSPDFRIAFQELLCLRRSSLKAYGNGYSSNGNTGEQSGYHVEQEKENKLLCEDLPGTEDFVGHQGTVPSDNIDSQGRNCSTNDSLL
Chain of Muscarinic acetylcholine receptor M1 (Homo sapiens) (P11229 whole entry, looked up): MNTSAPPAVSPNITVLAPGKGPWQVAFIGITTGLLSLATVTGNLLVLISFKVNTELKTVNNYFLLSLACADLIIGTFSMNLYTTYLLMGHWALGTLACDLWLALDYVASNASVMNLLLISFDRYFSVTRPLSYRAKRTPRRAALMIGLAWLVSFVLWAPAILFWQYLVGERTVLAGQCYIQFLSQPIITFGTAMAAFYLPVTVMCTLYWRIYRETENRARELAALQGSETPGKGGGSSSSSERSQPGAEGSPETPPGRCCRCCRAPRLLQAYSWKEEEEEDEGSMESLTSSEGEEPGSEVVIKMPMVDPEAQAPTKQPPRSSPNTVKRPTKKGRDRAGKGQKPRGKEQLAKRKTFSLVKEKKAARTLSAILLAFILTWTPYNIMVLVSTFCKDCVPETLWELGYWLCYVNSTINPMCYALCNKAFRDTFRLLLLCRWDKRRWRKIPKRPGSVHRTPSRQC
Chain of KiSS-1 receptor (Homo sapiens) (Q969F8 whole entry, looked up): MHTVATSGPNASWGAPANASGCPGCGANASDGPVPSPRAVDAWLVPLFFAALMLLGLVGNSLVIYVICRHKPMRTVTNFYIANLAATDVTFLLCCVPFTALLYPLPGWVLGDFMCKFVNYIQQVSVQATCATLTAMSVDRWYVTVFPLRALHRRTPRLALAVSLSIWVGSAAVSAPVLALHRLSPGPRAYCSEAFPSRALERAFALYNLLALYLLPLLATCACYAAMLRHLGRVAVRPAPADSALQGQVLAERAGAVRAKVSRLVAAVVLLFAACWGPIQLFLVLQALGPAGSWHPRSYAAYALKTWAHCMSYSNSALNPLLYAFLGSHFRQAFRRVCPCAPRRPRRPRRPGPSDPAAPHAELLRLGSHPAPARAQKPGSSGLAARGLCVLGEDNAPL
Chain of 5-hydroxytryptamine receptor 2A (Homo sapiens) (P28223 whole entry, looked up): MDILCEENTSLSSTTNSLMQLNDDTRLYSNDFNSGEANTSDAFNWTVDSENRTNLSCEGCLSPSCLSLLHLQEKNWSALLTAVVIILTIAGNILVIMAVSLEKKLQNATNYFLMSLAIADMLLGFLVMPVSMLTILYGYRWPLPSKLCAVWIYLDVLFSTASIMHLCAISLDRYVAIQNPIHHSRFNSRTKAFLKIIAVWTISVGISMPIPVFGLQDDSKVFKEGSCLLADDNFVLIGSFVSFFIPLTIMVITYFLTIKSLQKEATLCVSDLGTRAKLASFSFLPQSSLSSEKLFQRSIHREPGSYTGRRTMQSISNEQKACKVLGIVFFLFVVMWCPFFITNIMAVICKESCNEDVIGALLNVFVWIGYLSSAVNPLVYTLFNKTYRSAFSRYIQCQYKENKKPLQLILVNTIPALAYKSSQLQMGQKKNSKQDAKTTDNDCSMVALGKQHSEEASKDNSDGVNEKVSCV

Regarding `COc1cc(C(C)=O)ccc1OCCCN1CCC(c2noc3cc(F)ccc23)CC1`, the Potency result in experiment [1], in experiment [2], in [3], in experiment [4], in experiment [5] and in experiment [6] was “inactive” in each case. Moreover, the Potency result in experiment [7], in experiment [9], in experiment [10], in [11] and in experiment [12] was “inactive” each time. For the same molecule, in experiment [8], the Potency was 3.65 µM (active).
Take `Cc1nc([N+](=O)[O-])cn1-c1ccc([N+](=O)[O-])cc1`: the Potency result in [1], in experiment [2], in experiment [3], in experiment [4], in experiment [5] and in experiment [6] was “inactive” throughout. The Potency result in experiment [7], in experiment [13], in experiment [14], in [8], in [9] and in experiment [11] was “inactive” each time. Besides, the Potency result in [15], in [16], in experiment [12] and in experiment [17] was “inactive” in each case.
Take `N#Cc1ccc(C(c2ccc(C#N)cc2)n2cncn2)cc1`: the Potency entry in experiment [1], in experiment [2], in experiment [3], in experiment [4], in experiment [5] and in experiment [18] was “inactive” in each case. In addition, the Potency result in experiment [7], in experiment [11], in experiment [16], in experiment [12] and in [17] was “inactive” in each case.
`O=C(NS(=O)(=O)/C=C/c1cccs1)c1ccc(F)cc1Br`: the Potency result in [1], in experiment [3], in experiment [4], in experiment [5], in [6] and in [7] was “inactive” each time. The Potency entry in experiment [14], in [8], in [9], in [15], in experiment [12] and in [17] was “inactive” throughout. In experiment [2], the Potency is 27.3 µM (active).
As for `C=C1C(C)(C)[C@@]2(Cl)C(Cl)[C@]1(Cl)C(Cl)(Cl)C2(Cl)Cl` (stereo not given in full), the Potency is 47.7 µM (active) in experiment [1], 9.51 µM (active) in experiment [2] and 40 µM (active) in experiment [7]. Further, the Potency entry in experiment [3], in experiment [4], in experiment [5], in [6], in [13] and in [8] was “inactive” in each case. The Potency entry in experiment [9], in experiment [15], in [12] and in experiment [17] was “inactive” each time.
For `CCCCN(CCCC)CCC(O)c1cc2c(Cl)cc(Cl)cc2c2cc(C(F)(F)F)ccc12` (stereo not given), in experiment [1], the Potency is 21.1 µM (active). For the same molecule, the Potency result in experiment [2], in experiment [3], in experiment [4], in experiment [5], in experiment [6] and in [7] was “inactive” throughout. In addition, the Potency entry in [14], in [8], in [9], in experiment [10], in experiment [15] and in experiment [17] was “inactive” each time.
Regarding `O=C1[C@@H]2[C@H]3CC[C@H](C3)[C@@H]2C(=O)N1CCCCN1CCN(c2ncccn2)CC1`, the Potency entry in [1], in experiment [2], in [3], in experiment [4], in experiment [5] and in [18] was “inactive” throughout. The Potency entry in [14], in experiment [8], in experiment [10], in experiment [11], in experiment [15] and in experiment [16] was “inactive” in each case. In addition, the Potency in [12] is 0.0944 µM (active).
Regarding `CCCCCCOC(=O)CCCCCCCC(=O)OCCCCCC`, the Potency result in experiment [1], in [2], in experiment [3], in experiment [4], in [5] and in experiment [6] was “inactive” in each case. The Potency result in [7], in experiment [13], in [8], in [9], in [11] and in [15] was “inactive” in each case. Further, in experiment [17], the Potency result was “inactive”.
`NCCc1ccn[nH]1`: the Potency result in experiment [1], in [2], in experiment [3], in [4], in experiment [5] and in [6] was “inactive” throughout. The Potency entry in experiment [7], in experiment [14], in [8], in experiment [9], in experiment [10] and in experiment [11] was “inactive” each time. Besides, the Potency result in [15], in [16], in experiment [12] and in experiment [17] was “inactive” throughout.

(Values after PubChem BioAssay (Tox21).)
